System: Scedosporium aurantiacum CBS 136046
Assay: growth inhibition relative to DMSO control (OD600); higher = more antifungal activity, active = 80 or more; extreme values may be limits of the assay
Settings: 5 µM; 72 h; 37 °C
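Further: conidia screened in RPMI 1640 medium under 5% CO2, growth read by spectrophotometer, medium with 0.5% DMSO serving as the untreated reference.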

Growth inhibition, inactive:
COC(=O)Nc1nc2cc([S+]([O-])c3ccccc3)ccc2[nH]1 (stereo unspecified) 0.624%, O=C(NCCN1CCCCC1)c1cccc(C(F)(F)F)c1 10.1%, C[C@H]1COc2c(N3CCN(C)CC3)c(F)cc3c(=O)c(C(=O)O)cn1c23 6.31%, Nc1nc(-c2ccccc2)nc2[nH]nc(Nc3ccc(C(F)(F)F)cc3)c12 16.5%, O=c1[nH]c(=O)n(Cc2cccc(Oc3ccccc3)c2)cc1Nc1ccccc1 12.7%, O=C(NCc1cccc2ccccc12)c1cccs1 0%, Cc1ccc(NC(=O)c2cc(Cl)ccc2O)cc1 4.62%, CCCCCCCCCN1C[C@@H](O)[C@H](O)[C@@H](O)[C@@H]1CO 13.7%, [N-]=[N+]=N[C@H]1C[C@H](n2ccc(=O)[nH]c2=O)O[C@@H]1CO 11.7%, CC1=C(/C=C/C(C)=C/C=C/C(C)=C/C(=O)Nc2ccc(O)cc2)C(C)(C)CCC1 14.5%, CC1(C)CC(NC(=O)C(=O)Nc2ccc(Cl)cc2)CC(C)(C)N1 8.43%, CC(C)Oc1ccc(-n2cnc3cc(/C=C\c4ccc(C(C)(C)O)cc4)ccc32)cc1 28.5%, O=C(O)c1sccc1S(=O)(=O)n1ccc2cc(Br)ccc21 14.6%, CCCCCCC1c2ccc(O)cc2Oc2cc(O)ccc21 4.47%, Cc1cc(CCCOc2c(C)cc(-c3noc(C(F)(F)F)n3)cc2C)on1 9.58%, CCN(CC)CCCC(C)Nc1ccnc2cc(Cl)ccc12 (stereo unspecified) 21.6%
